Results on 13 sequences are retold here after publication PMC7862700, “An all-to-all approach to the identification of sequence-specific readers for epigenetic DNA modifications on cytosine”.

Common to all, as to assay: DAPPL (digital affinity profiling via proximity ligation, sequencing); 10 mM Tris-HCl pH 7.5, 50 mM NaCl, 1 mM DTT, 4% glycerol, room temperature, 30 min; GST-TFs on glutathione beads, 16-mer random dsDNA library, 0.1% formaldehyde crosslink after washing; high values mean tight binding
What all share (details): protein: recombinant; tags: N-terminal GST; dsDNA, one strand shown

The target of one test is T1, ERG (Homo sapiens, UniProt P11308 1-479).
T1 sequence: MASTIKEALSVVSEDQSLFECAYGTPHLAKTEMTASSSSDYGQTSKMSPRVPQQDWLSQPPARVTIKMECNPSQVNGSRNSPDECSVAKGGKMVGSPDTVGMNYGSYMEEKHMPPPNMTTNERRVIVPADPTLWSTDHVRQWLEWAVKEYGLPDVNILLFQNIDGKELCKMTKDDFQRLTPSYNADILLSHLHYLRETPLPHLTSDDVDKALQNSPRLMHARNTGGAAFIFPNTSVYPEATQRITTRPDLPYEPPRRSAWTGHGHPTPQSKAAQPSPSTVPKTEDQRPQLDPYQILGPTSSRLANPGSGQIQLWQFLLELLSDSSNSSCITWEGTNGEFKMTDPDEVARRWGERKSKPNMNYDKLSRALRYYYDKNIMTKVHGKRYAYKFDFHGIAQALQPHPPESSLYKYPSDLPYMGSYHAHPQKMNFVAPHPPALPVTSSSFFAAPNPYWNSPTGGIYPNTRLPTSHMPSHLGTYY
In a few lines:
(§1)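 In yeast, human transcription factors were expressed with a GST fusion, then pulled down on glutathione beads and given DNA barcodes. Pooled with a tag-only sample, they were exposed to 200 nmole of a 16-mer random double-stranded DNA library (Tris/NaCl/DTT/glycerol buffer, room temperature, 30 min), washed, crosslinked with 0.1% formaldehyde, proximity-ligated using BsaI/T4 ligase for 1 h at 37 °C, PCR-amplified and read on an Illumina NextSeq500. Each hexamer's frequency of reads for a factor, divided by the matching frequency for the tag-only sample, gives the binding signal.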

Another test addresses T2, EHF (Homo sapiens, UniProt Q9NZC4 1-300).
T2 sequence: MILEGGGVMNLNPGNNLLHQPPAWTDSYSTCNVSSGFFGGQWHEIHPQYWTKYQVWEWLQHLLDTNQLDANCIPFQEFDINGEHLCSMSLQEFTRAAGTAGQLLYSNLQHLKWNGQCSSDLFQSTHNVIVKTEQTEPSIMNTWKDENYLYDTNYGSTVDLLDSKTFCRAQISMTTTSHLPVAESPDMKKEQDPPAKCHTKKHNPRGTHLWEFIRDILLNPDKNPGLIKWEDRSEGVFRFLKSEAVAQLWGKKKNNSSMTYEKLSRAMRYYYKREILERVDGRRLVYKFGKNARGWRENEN
In a few lines:
as §1

The next test concerns the target SPIB (Homo sapiens, UniProt Q01892 1-262). In a few lines:
as §1

The target in the next test is T3, ETV7 (Homo sapiens, UniProt Q9Y603 1-341).
T3 sequence: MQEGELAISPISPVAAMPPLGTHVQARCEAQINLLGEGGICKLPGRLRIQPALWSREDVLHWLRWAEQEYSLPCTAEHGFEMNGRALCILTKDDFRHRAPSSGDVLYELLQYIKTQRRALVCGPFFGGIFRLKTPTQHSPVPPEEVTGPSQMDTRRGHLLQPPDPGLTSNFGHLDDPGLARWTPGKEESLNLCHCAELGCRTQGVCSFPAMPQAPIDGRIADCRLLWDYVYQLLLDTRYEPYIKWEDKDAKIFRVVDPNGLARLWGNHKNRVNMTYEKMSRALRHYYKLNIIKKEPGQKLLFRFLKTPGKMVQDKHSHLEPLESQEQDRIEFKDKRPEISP
The method in brief: as §1

Another test concerns the target T4, ETV3 (Homo sapiens, UniProt P41162-2 1-143).
T4 sequence: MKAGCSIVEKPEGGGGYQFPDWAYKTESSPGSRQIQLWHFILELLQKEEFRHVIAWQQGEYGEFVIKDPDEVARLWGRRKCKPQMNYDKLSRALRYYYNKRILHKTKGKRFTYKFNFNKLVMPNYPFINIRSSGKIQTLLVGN
The method in brief:
as §1

The target in the next test is T5, ELK3 (Homo sapiens, UniProt P41970 1-407).
T5 sequence: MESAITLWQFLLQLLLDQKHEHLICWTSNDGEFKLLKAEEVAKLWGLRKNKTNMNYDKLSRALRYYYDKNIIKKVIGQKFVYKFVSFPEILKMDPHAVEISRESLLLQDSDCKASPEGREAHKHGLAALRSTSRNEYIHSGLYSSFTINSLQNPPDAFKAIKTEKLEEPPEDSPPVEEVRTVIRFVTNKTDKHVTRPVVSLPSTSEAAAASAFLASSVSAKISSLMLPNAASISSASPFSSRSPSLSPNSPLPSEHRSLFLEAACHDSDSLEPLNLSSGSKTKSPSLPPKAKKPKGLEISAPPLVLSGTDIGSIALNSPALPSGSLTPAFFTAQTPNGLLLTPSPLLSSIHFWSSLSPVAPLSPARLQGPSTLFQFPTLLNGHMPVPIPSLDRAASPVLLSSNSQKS
The method in brief: as §1

A further test addresses T6, ERF (Homo sapiens, UniProt P50548 1-548).
T6 sequence: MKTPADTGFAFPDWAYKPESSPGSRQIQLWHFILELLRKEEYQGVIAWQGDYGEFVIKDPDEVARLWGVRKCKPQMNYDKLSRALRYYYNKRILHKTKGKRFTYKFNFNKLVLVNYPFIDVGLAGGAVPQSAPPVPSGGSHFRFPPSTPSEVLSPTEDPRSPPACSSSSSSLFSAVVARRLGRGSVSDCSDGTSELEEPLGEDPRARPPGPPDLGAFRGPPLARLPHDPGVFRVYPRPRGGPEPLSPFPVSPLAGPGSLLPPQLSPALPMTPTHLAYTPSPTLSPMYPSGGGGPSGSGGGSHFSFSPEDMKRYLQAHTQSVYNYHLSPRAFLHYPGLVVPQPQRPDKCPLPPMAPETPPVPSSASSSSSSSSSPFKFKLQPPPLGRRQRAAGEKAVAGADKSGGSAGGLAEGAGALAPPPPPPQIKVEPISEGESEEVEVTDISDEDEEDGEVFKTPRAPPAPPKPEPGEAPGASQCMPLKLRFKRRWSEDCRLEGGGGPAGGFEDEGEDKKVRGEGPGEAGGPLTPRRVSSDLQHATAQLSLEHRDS
The method in brief: as §1

The target in a further test is T7, SPDEF (Homo sapiens, UniProt O95238 1-335).
T7 sequence: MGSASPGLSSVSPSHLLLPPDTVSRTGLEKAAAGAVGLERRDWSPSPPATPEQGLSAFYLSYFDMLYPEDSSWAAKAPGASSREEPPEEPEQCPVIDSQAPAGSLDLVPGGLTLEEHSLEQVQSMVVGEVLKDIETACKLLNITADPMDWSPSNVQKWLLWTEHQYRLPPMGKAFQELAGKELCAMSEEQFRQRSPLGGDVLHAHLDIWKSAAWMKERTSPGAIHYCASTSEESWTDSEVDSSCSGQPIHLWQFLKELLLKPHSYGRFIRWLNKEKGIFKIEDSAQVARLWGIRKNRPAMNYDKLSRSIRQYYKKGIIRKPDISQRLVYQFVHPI
The method in brief: as §1

For the next test, the target named is T8, GABPA (Homo sapiens, UniProt Q06546 1-454).
T8 sequence: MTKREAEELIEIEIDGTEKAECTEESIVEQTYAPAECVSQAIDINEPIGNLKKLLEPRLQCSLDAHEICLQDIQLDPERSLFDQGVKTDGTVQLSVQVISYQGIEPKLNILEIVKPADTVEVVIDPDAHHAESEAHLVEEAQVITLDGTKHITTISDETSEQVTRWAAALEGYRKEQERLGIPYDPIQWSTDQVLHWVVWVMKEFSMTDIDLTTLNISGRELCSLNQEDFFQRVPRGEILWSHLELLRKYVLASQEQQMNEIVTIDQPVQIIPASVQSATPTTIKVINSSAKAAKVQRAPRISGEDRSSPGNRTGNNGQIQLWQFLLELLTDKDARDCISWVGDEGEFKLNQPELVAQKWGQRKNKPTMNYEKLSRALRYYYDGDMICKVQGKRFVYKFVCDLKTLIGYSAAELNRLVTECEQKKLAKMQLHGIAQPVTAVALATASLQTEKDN
The method in brief: as §1

A further test addresses ELF1 (Homo sapiens, UniProt P32519 1-619). The method in brief: as §1
In a further test the target is T9, FEV (Homo sapiens, UniProt Q99581 1-238).
T9 sequence: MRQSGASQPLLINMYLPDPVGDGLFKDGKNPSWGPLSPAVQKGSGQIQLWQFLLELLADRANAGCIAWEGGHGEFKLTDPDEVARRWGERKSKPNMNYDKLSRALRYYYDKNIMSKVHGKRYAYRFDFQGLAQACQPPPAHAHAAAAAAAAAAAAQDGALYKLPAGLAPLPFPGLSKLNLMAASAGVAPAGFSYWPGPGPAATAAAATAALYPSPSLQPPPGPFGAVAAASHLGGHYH
The method in brief:
as §1

For another test, the target named is T10, ETS2 (Homo sapiens, UniProt P15036 1-469).
T10 sequence: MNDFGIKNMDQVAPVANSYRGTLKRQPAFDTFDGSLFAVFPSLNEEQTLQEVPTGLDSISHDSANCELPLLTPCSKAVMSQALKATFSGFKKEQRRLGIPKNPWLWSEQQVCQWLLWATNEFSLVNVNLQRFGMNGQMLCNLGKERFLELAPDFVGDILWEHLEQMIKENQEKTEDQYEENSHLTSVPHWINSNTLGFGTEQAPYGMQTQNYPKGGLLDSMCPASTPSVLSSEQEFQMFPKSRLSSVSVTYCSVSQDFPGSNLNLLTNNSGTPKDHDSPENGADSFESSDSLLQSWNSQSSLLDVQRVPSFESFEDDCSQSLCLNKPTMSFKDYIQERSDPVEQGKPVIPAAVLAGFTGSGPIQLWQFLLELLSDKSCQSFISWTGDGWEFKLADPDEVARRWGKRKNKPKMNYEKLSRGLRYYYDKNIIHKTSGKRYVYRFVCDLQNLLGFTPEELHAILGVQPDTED
The method in brief: as §1

The next test has as its target T11, ETV3L (Homo sapiens, UniProt Q6ZN32 1-361).
T11 sequence: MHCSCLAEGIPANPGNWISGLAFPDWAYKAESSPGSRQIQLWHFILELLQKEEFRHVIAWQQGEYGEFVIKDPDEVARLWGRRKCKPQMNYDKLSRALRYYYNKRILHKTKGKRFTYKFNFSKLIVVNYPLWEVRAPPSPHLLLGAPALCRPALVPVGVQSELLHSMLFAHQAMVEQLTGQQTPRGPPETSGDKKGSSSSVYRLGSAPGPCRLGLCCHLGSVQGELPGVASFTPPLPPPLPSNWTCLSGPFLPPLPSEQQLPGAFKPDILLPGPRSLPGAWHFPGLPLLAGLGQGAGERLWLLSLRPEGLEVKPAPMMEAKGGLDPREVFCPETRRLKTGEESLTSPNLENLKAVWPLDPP
In a few lines: as §1

Another test has as its target ETV6 (Homo sapiens, UniProt P41212 1-452). In a few lines:
as §1

Sequence of ETV6 (P41212 whole entry): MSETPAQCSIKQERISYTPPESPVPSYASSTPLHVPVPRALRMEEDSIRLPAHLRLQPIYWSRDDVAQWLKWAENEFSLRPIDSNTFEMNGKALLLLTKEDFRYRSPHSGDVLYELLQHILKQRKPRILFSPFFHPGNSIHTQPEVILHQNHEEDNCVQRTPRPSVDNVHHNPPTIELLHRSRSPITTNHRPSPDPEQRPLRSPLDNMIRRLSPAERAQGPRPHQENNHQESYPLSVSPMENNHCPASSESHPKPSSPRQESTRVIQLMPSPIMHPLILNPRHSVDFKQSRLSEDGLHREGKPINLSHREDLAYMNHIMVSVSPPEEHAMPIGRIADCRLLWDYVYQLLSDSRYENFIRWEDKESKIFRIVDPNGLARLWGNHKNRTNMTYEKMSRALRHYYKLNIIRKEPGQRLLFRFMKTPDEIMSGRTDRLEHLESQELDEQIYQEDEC
Sequence of SPIB (Q01892 whole entry): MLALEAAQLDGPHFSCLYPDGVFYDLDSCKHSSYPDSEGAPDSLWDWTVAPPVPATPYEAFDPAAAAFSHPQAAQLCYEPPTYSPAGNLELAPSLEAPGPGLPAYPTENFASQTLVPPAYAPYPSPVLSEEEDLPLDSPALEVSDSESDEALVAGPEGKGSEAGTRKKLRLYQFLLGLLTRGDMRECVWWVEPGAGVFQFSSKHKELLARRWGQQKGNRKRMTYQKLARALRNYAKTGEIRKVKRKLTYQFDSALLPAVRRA
Sequence of ELF1 (P32519 whole entry): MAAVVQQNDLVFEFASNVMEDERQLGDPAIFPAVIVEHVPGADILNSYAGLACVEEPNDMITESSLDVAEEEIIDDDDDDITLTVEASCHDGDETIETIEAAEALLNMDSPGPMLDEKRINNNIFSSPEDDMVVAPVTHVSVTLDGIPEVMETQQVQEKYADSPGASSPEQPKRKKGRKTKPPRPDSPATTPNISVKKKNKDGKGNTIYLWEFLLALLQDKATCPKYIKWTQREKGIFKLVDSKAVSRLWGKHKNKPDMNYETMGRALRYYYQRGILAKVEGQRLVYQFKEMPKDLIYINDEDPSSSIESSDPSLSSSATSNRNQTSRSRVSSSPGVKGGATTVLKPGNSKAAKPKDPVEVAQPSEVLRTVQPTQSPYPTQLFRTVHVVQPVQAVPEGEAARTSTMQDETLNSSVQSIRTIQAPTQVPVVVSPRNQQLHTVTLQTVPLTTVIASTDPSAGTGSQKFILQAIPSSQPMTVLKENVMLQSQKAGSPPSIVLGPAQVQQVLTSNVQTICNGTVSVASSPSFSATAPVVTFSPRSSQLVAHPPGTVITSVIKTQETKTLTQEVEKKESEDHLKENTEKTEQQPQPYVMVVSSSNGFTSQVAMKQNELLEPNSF

For GAACAG, the binding signal with ERG was 1.02 fold enrichment (6-mer frequency, TF over GST control); with EHF, 1.03 fold enrichment (6-mer frequency, TF over GST control); with SPIB it was 1.03 fold enrichment (6-mer frequency, TF over GST control); in the test with ETV7 it was 1 fold enrichment (6-mer frequency, TF over GST control); with ETV3 it was 1.05 fold enrichment (6-mer frequency, TF over GST control).

In the case of CAGTTT, the binding signal with SPIB is 1.03 fold enrichment (6-mer frequency, TF over GST control); with ELK3, 1.04 fold enrichment (6-mer frequency, TF over GST control); with ERF it was 1.01 fold enrichment (6-mer frequency, TF over GST control).

Regarding GCTGTC, the binding signal with EHF is 1 fold enrichment (6-mer frequency, TF over GST control); in the test with ERF it was 1.03 fold enrichment (6-mer frequency, TF over GST control).

For GACGAT, the binding signal in the test with ERF was 1.02 fold enrichment (6-mer frequency, TF over GST control); with ETV7, 1 fold enrichment (6-mer frequency, TF over GST control).

Consider GGGTCC, for which, in the test with SPDEF, the binding signal is 1 fold enrichment (6-mer frequency, TF over GST control).

With TGGGCC, in the test with ERF, the binding signal was 1.03 fold enrichment (6-mer frequency, TF over GST control).

Turning to GGCCAC, the binding signal in the test with GABPA is 1.02 fold enrichment (6-mer frequency, TF over GST control); with ELF1, 1.03 fold enrichment (6-mer frequency, TF over GST control); with EHF it was 1.03 fold enrichment (6-mer frequency, TF over GST control); with FEV, 1.05 fold enrichment (6-mer frequency, TF over GST control); with ETS2, 1 fold enrichment (6-mer frequency, TF over GST control).

With CCGGGC, the binding signal with SPDEF was 1.05 fold enrichment (6-mer frequency, TF over GST control).

With GTCTGC, the binding signal with GABPA is 1.01 fold enrichment (6-mer frequency, TF over GST control).

Consider GGGCTG, for which the binding signal with GABPA was 1.03 fold enrichment (6-mer frequency, TF over GST control); with ERF, 1.03 fold enrichment (6-mer frequency, TF over GST control); in the test with ETV3L, 1.03 fold enrichment (6-mer frequency, TF over GST control); with ETV7 it was 1.05 fold enrichment (6-mer frequency, TF over GST control).

In the case of GTGGAC, the binding signal with ERF was 1.03 fold enrichment (6-mer frequency, TF over GST control).

Turning to CGGAAT, the binding signal is 1 fold enrichment (6-mer frequency, TF over GST control) in the test with SPDEF; 1.02 fold enrichment (6-mer frequency, TF over GST control) with ETV3; 1.01 fold enrichment (6-mer frequency, TF over GST control) with ETV6.

On to GGGAAG, for which the binding signal in the test with ETV6 is 1.04 fold enrichment (6-mer frequency, TF over GST control).
